High-throughput results from PubChem.
Sampled rows, rich in hits. Any-hit rate of the full collection: about 2.4%.
D2 ag-1 – Beta-Arrestin HTS for Positive Allosteric Modulators of the Human D2 Dopamine Receptor: Agonists; D(2) dopamine receptor (Homo sapiens), P14416; DiscoveRx PathHunter D2 beta-arrestin, luminescence, 90 min; 100% = 57 uM dopamine signal; activation, % (test concentration not listed); actives 0.084% (n = 360,000); AID 624465, 2012; in the data active means activation above about 40%; inconclusive means between about 15% and that limit
Target sequence (P14416 whole entry, looked up): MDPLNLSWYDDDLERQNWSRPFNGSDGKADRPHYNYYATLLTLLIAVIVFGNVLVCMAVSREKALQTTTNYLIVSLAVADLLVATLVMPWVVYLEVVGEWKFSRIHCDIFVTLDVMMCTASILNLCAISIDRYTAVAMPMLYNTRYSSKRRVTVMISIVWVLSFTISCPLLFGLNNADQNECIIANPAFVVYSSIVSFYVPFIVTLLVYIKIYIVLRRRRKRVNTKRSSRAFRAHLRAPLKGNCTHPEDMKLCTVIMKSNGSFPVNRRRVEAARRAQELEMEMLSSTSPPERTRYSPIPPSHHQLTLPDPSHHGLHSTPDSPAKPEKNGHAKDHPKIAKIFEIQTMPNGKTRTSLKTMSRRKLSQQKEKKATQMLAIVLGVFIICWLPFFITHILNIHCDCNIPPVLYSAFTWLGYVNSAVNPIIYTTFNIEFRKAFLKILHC
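DiscoveRx PathHunter D2 beta-arrestin cells (2,100/well) attached overnight, then compound-stimulated 90 min at 37 C in HBSS/10 mM HEPES/0.1% Tween-20 buffer; beta-galactosidase complementation read by luminescence after 1 h at ambient temperature. Dopamine 57 uM final (EC100) as control.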
D2 PAM-1 – HTS Assay for Positive Allosteric Modulators of the Human D2 Dopamine Receptor: Primary Screen for Potentiators | D(2) dopamine receptor (Homo sapiens), P14416 | HEK293 T-REx D2, calcium flux, EC20 dopamine potentiation | potentiation, % at 10 µM | actives 0.34% (n = 340,000);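 active means potentiation over 3 SD above the plate norm, cut at about 30% in these data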; further: 0% is about no effect
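Calcium flux readout, no-wash dye, 1 read/s. Inducible HEK293 Trex D2 line, overnight 30 C. Compound alone 180 s (agonist flags), then EC20 dopamine, another 180 s to score potentiation.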
D2 PAM-2 – Beta-Arrestin HTS for Positive Allosteric Modulators of the Human D2 Dopamine Receptor: Potentiators; D(2) dopamine receptor (Homo sapiens), P14416; DiscoveRx D2 beta-arrestin cells, luminescence, 90 min; 100% = 57 uM dopamine signal; potentiation, % (concentration not given with the values); actives 0.23% (n = 360,000); AID 624464, 2012; in the data active means potentiation above about 50%; inconclusive means mostly about 30% to 49%
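PathHunter D2 cells, attached overnight at 37 deg C, received compound in DMSO plus dopamine at EC20 (50 nM final) for 90 min at 37 deg C. Beta-arrestin recruitment was read as luminescence after 1 h with detection reagent at ambient temperature.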
D2 ag-2 – HTS Assay for Allosteric Agonists of the Human D2 Dopamine Receptor: Primary Screen for Agonists. AID 485358, 2010. activation, % at 2 µM. D(2) dopamine receptor (Homo sapiens), P14416. HEK293 T-REx D2 cells, calcium flux agonist mode. actives 0.53% (n = 340,000);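 active means activation over 3 SD above normal in the single-dose calcium agonist read, cut at about 30% in these data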; further: 0% is about no effect
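Tetracycline-induced HEK293 T-REx cells with force-coupled D2 receptor, plated overnight at 30 C, loaded with no-wash calcium dye. After a 10 s baseline, compound was pin-added and calcium flux read kinetically for 180 s; calcium rises flagged agonists.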
D2 antagonist – HTS Assay for Allosteric Antagonists of the Human D2 Dopamine Receptor: Primary Screen for Antagonists. inhibition, % at 10 µM. actives 2% (n = 340,000). AID 485344, 2010. HEK293 TREx D2 cells, calcium flux, dopamine EC80; in the data active means inhibition above about 30%; inactive means below that, where a call was filed; further: 0% is about no effect
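HEK293 T-REx D2 cells, tet-induced, calcium dye no-wash. Cpd pintool add, 180 s kinetic, then EC80 DA, 180 s kinetic. Ca flux read.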
Active calls of the source: *; ? = inconclusive; nt = no result shown; ! = not confirmed by another sample.

SMILES	D2 ag-1	D2 PAM-1	D2 PAM-2	D2 ag-2	D2 antagonist
COc1ccc(-c2nc(CS(=O)CC(=O)NCc3ccco3)c(C)o2)cc1 (centres undefined)	-1.8	-6.8	-2.1	-1.0	-3.2
CCNC(=S)Nc1cc2oc3ccccc3c2cc1OC	-5.5	-12.5	-15.3	0.5	-1.9
c1coc(CNC2CCCCC2)c1	-3.4	32.3*	-1.6	-0.8	-13.2
Cc1cc(OCC(=O)Nc2sc3c(c2C#N)CC(C)(C)NC3(C)C)c(C(C)C)cc1Cl	3.3	6.6	-2.3	-0.5	34.4*
CCOc1ccc(-c2nnc(N)s2)cc1	-0.7	73.9*	-9.2	-0.3	0.7
CC1(C(=O)NC2CCCCC2)Cc2ccccc2C(=O)N1Cc1ccc(Cl)cc1 (centres undefined)	nt	13.4	nt	4.1	nt
COc1ccc(C2CC(=O)c3cc(-c4nc(-c5cccc(Cl)c5)cs4)c(=O)[nH]c3C2)cc1OC (centres undefined)	nt	-0.8	nt	2.0	nt
CCN1CCN(CCOc2ccccc2-c2ccccc2)CC1	-5.1	-23.5	-4.1	-0.1	86.8*
Cc1ccc2c(c1)NC(=O)C(CC(=O)NCCCN1CCN(c3cc(Cl)ccc3C)CC1)O2 (centres undefined)	1.1	-27.7	-7.5	-0.5	52.9*
C=CC[C@@H](CC(=O)N(CCO)Cc1ccccc1)C(=O)NC[C@H](OC(=O)[C@@H](CC=C)Cc1ccc(F)cc1)c1ccccc1	-10.7	nt	?	nt	nt
Cc1cccc(-c2nc(N3CCN(c4ccc(F)cc4)CC3)c3ccccc3n2)c1	nt	-0.4	nt	-0.8	nt
NC(CC(=O)NC(c1ccccc1)(c1ccccc1)c1ccccc1)C(=O)O (centres undefined)	-4.6	36.6*	-5.3	0.8	-2.9
CC1CN(C(=O)CCC(=O)NCCCN2CCN(Cc3ccccc3)CC2)c2cc(Cl)ccc2O1 (centres undefined)	-11.6	-31.8	-33.7	0.9	37.1*
CCCCC1CCC(C(=O)N2CC(=O)Nc3ccc(C)cc3C2c2ccc(F)cc2)CC1 (centres undefined)	nt	18.9	nt	0.0	nt
CC(=O)c1cccc(NC(=O)C2CCCN(c3nnc(-n4cccc4)s3)C2)c1 (centres undefined)	nt	-11.8	nt	nt	nt
O=C(CNS(=O)(=O)c1ccccc1)OCC(=O)c1ccc([N+](=O)[O-])cc1	13.5	3.4	11.2	-0.4	-6.3
Cc1ccc2c(c1)C1CN(C)CCC1N2Sc1ccccc1[N+](=O)[O-] (centres undefined)	-8.2	-21.9	-19.4	-1.7	43.1*
Cc1ccc(C)c(N2CCN(CCCNC(=O)CCC(=O)N3CCOc4ccc(Cl)cc43)CC2)c1	nt	-22.6	nt	4.5	55.7*
CC(=O)N1CCC(N(Cc2ccc(C)o2)C(=O)Nc2cccc(C(F)(F)F)c2)CC1	nt	-17.7	nt	-0.4	nt
CCN(CC)CCNC(=O)c1ccc(NC(=O)c2c(C)nn(-c3ccc(F)cc3)c2Cl)cc1	-2.6	-12.4	-16.3	0.1	40.9*
CC1CCC(N2CC(=O)N(C3CCCCC3)C(c3ccc(F)cc3)C2=O)CC1 (centres undefined)	nt	-2.7	nt	-0.8	nt
COc1ccc(N2CCN(CCOc3ccc4c(C)cc(=O)oc4c3)CC2)cc1	-1.0	-33.5	-41.9	1.2	72.3*
CCCCOC(=O)c1c(C)oc2c1cc(NS(=O)(=O)c1cc(OC)ccc1OC)c1ccccc12	nt	nt	nt	0.4	nt
COc1cccc(/C=N\NC(=O)c2cc(OCC(F)(F)F)ccc2OCC(F)(F)F)c1	-4.4	30.8*	-3.9	-0.8	-4.3
Cc1cccc(C(=O)O[C@H]2[C@H](C)NS(=O)(=O)[C@H]3CC4C=C[C@]23O4)c1	-3.1	nt	-9.6	nt	nt
SMILES	D2 ag-1	D2 PAM-1	D2 PAM-2	D2 ag-2	D2 antagonist
Cc1ccc(S(=O)(=O)Nc2cc(=O)[nH]c3c2CCC3)cc1	-5.1	-21.0	-3.8	-2.6	37.0*
COc1ccc(NC(=O)c2cc(S(=O)(=O)N3CCCC3)c[nH]2)cc1	-30.1	5.9	0.3	0.0	-5.0
Cc1nc(SCC(=O)Nc2ccc(F)cc2)c(C#N)c(C)c1CC(=O)c1ccc(Br)cc1	-3.2	0.7	-4.4	-0.5	44.1*
CCc1cccc(NC(=O)C2CCN(S(=O)(=O)c3ccc4c(c3)NC(=O)CO4)CC2)c1	4.8	-24.7	-9.6	-0.3	30.3*
Cc1ccc2[nH]c3c(N4CCN(Cc5ccc6c(c5)OCO6)CC4)ncnc3c2c1	nt	-13.0	nt	nt	nt
COCCCNC(=S)NC1CC2CCCC(C1)N2Cc1ccco1 (centres undefined)	-0.9	-15.8	-24.6	0.0	-15.7
CCOc1ccccc1NC(=O)c1nn(-c2ccc(C)cc2)c(=O)n(C)c1=O	nt	-1.4	nt	0.1	nt
CCOc1ccc(OCC)c2sc(C)nc12	-4.3	36.9*	-6.5	-2.1	-23.5
COc1ccc(Cc2nnc(SCC(=O)c3ccccc3)o2)cc1	-3.8	-1.7	-3.4	1.0	8.0
O=C(CN1C(=O)c2ccccc2C1=O)NCCc1c[nH]c2ccccc12	-1.4	6.1	-4.2	-0.4	-1.1
Cc1cc(/C=N/NC(N)=S)c(O)c(/C=N/NC(N)=S)c1	-5.6	8.1	-8.1	45.1*	-13.7
CCn1nnnc1-c1ccc(OC)c(S(=O)(=O)NCc2ccccc2)c1	-2.8	1.5	4.1	0.2	33.1*
CCN(CC)CCNC(=S)Nc1ccc2nc3n(c(=O)c2c1)CCCCC3	-2.7	-5.4	-4.2	1.3	-13.4
O=C(Cc1ccccc1)Nc1ccc(Br)c(Cl)c1	0.3	30.7*	-13.8	-1.6	-10.2
O=C(CCN1CCC(c2ccccc2)C1)c1ccccc1 (centres undefined)	0.5	nt	-16.9	nt	nt
O=C(NCc1ccccc1CN1CCCC1)c1cc2cc(Cl)ccc2o1	5.5	-18.6	-2.7	0.3	39.9*
O=C(Nc1ccccc1-c1ccccc1)NC1CC2CCCC(C1)N2CCc1ccccc1 (centres undefined)	-5.5	-17.7	-10.4	-0.2	8.5
Cc1ccc(C)c(Cn2ncc3ccccc32)c1	-3.8	41.3*	-4.0	-1.0	-19.3
COc1ccc([N+](=O)[O-])cc1NC(=O)C(C)OC(=O)Cn1[nH]c(=O)c2ccccc2c1=O (centres undefined)	-6.1	-1.4	-6.0	-0.2	35.8*
O=C1c2cccc3c(O)ccc(c23)C(=O)N1Cc1ccccc1	7.6	-19.0	16.6	100.7*	33.8*
COc1ccc(NC(=O)CN(C)C(=O)c2ccccc2OC)cc1	-0.9	2.3	-1.3	0.2	-2.5
COc1ccc(CCNC(=O)c2nc(-c3ccc(Cl)cc3)n3c2CCCCC3)c(OC)c1	nt	1.9	nt	-1.8	nt
O=C(CSc1ncccc1C(=O)O)Nc1ccc2c(c1)OCCO2	-1.3	nt	-7.7	nt	nt
